JMJD2A Tudor: qHTS Assay for Inhibitors of JMJD2A-Tudor Domain. AlphaScreen JMJD2A-Tudor / H3K4me3 peptide binding. Potency, µM (series often up to 114 µM), inactives show at the highest dose activity change, negative = inhibition, most hits filed as inhibitors. 390,000 compounds, 4.4% hits. AID 504339, 2011; further: on the % scale 0 is the no-effect control and ±100 the full control effect; nearly all actives have a fitted effect of over 50% in size
BAZ2B block: qHTS Assay for Inhibitors of BAZ2B | AlphaScreen BAZ2B-H3K14Ac peptide displacement | Potency, µM (series often up to 114 µM), without a hit: top-dose activity change, negative = inhibition, usual class: inhibitors | 360,000 compounds, 4.4% hits | Bromodomain adjacent to zinc finger domain protein 2B (Homo sapiens), Q9UIF8; further: on the % scale 0 is the no-effect control and ±100 the full control effect; nearly all actives have a fitted effect of over 60% in size
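BAZ2B (50 nM) with biotin-H3(5-23)K14Ac peptide (50 nM) in PBS pH 7.4, 0.01% Tween-20, preformed 30 min, then compound 30 min at room temperature; top concentration 110uM. AlphaScreen streptavidin donor/nickel chelate acceptor beads (10 ug/mL final), 20 min dark, signal read.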
G9a block: qHTS Assay for Inhibitors of Histone Lysine Methyltransferase G9a; Potency, µM (doses to about 102 µM), without a hit: at the top dose activity, negative = inhibition, usual class: inhibitors; Histone-lysine N-methyltransferase EHMT2 (Homo sapiens), Q96KQ7; 350,000 compounds, 8.8% hits; G9a H3K9 monomethylation, AlphaScreen, 2 h; further: on the % scale 0 is the no-effect control and ±100 the full control effect; nearly all actives have a fitted effect of over 75% in size
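Methyltransferase reactions run at room temperature for 2 h (20 nM enzyme, 500 nM biotin-H3K9 peptide, 20 uM SAM) after a 15 min compound preincubation; product detected by AlphaScreen beads and anti-H3K9me1 antibody.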
Sfp PPTase inh: qHTS Assay for Inhibitors of Bacillus subtilis Sfp phosphopantetheinyl transferase (PPTase); 310,000 compounds, 3.5% hits; 4'-phosphopantetheinyl transferase ffp (Bacillus subtilis), Q9F4F7; Biochemical Sfp PPTase activity, qHTS; Potency, µM, for the others: largest response in the series, negative = inhibition, actives largely listed as inhibitors; AID 1490, 2009;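 further: the enzyme is Sfp with the accession as filed and its product quenches rhodamine fluorescence; 0% = enzyme reaction without inhibitor and -100% = no enzyme wells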
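After 15 min at room temperature with compound, 15 nM Sfp received 5 uM rhodamine-CoA plus 12.5 uM BHQ-2-ybbR (50 mM Hepes pH 7.6, 10 mM MgCl2). Rate came from the fluorescence difference over 30 min, ex 525/em 598 nm.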
PLK1 PBD inh: qHTS for Inhibitors of PLK1-PDB (polo-like kinase 1 - polo-box domain): Primary Screen. Potency, µM, for inactives: max response, negative = inhibition, hits mostly inhibitors. Plk1 PBD binding of FITC phosphopeptide, fluorescence polarization. Serine/threonine-protein kinase PLK1 (Homo sapiens), P53350. AID 720504, 2013. 360,000 compounds, 2.8% hits; further: series mostly up to about 57 µM; on the % scale 0 is the no-effect control and ±100 the full control effect; nearly all actives have a fitted effect of over 65% in size
HP1b binding inh: HTS for Inhibitors of HP1-beta Chromodomain Interactions with Methylated Histone Tails; AlphaScreen HP1-beta / biotin-H3K9me3 peptide binding; Potency, µM (titrated, usually from 114 µM), for the others: at the highest dose activity change, negative = inhibition, most hits filed as inhibitors; 390,000 compounds, 0.56% hits; further: nearly all actives have a fitted effect of over 70% in size
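HP1-beta protein (50 nM final) preincubated 30 min at room temperature with biotinylated H3(1-18)K9me3 peptide (50 nM) in PBS pH 7.4, 0.01% Tween-20, then compound added for 30 min. AlphaScreen streptavidin donor/nickel chelate acceptor beads (10 ug/mL final), 30 min dark, luminescence read.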
Starred values were filed as active, the others as inactive; ? = inconclusive; . = no result shown; [ ] = another dose, or the depositor's remark. An excerpt weighted towards active compounds, which were near 12% of everything screened. The call rests on the fitted dose curve; in most records, active means well fitted curve in the direction sought with a large enough effect; inconclusive means small, poorly fitted or top-dose-only effect, or another doubt; inactive means no such curve, though single readings can be large; an effect the other way counts as inactive or inconclusive. Potency means the concentration at half of the fitted maximal effect.

SMILES | JMJD2A Tudor | BAZ2B block | G9a block | Sfp PPTase inh | PLK1 PBD inh | HP1b binding inh
CC(C)Oc1ccc(CNC(=O)c2ccc3c(c2)N(Cc2ccc(F)cc2)CCS3)cc1 | -17% | 0% | 1%[59 µM] | . | . | 31%
Cc1ccc(NC(=O)CN(C)C(=O)COC(=O)c2nc3nccc(C)n3n2)cc1 | -13% | 12% | 16%[12.7 µM] | . | 2% | 12%
COc1cccc(/C=C/C(=O)c2ccc(NC3=NCCCS3)cc2)c1 | ? | ? | 45µM* | -13% | -8% | -9%
COc1cc(/C=C2/C(=N)N3C=CSC3=NC2=O)ccc1OCCCOc1ccccc1C | 5% | 4% | -13%[0.501 µM] | -18% | 4% | 8%
NC(=O)CC(NC(=O)c1ccccc1)c1ccc(NC2CCN(Cc3ccccc3)CC2)c([N+](=O)[O-])c1 (stereo not given) | -27% | ? | 50µM* | 7% | 3% | 16%
CC(C)(C)c1ccc2c(c1)C(=O)c1ccccc1C2=O | 45µM* | 32µM* | 35µM* | -13% | 2% | ?
Cc1ccc(N=Nc2c(N)n[nH]c2N)cc1 | ? | ? | 35µM* | 10% | -10% | -2%
COc1ccc(N2CCN(C(c3cccs3)C(C)NS(C)(=O)=O)CC2)cc1 (stereo not given) | -28% | . | 56µM* | -5% | -7% | 10%
Cc1ccc(NC(=O)c2ccc(-n3nncc3-c3ccccc3)cc2)cc1 | -15%[57.1 µM] | . | . | . | . | 3%[57 µM]
CC(C)C[C@@H](CNCC(=O)[C@H](CC(=O)O)NC(=O)c1[nH]cnc1C(=O)N[C@H](CN)CC(C)C)NC(=O)c1nc[nH]c1C(=O)N[C@@H](Cc1ccccc1)C(=O)O | 50µM* | . | . | . | ? | -14%
COC(=O)c1sc(NC(=O)c2cccc([N+](=O)[O-])c2)c(C(N)=O)c1C | -11% | 1% | 10µM* | ? | 27µM* | ?
COc1ccc(Nc2nc(Nc3ccc(OC)cc3OC)nc(N3CCOCC3)n2)c(OC)c1 | ? | 7.9µM* | ? | . | . | 7%
CN(C)Cc1cc(C(C)(C)c2cc(CN(C)C)c(O)c(CN(C)C)c2)cc(CN(C)C)c1O | -48% | -7% | ? | -3% | -8% | ?
COc1ccccc1CN1[C@@H](CC(C)=O)c2cc(C(F)(F)F)ccc2S1(=O)=O | -9% | . | . | . | -11% | 38%
COc1ccc(NC(=O)c2cc3cccc(OC)c3oc2=Nc2ccc(C(=O)O)cc2)cc1OC | -19% | -32% | 40µM* | 7% | -13% | 17%
COc1cccc([C@@H]2Oc3ccc(OC)cc3C(=O)[C@H]2OC(=O)Nc2ccc(C)c(Br)c2)c1 | . | . | . | -14% | . | .
COn1c2c(c3c4nonc4ccc31)CCCC2 | 34% | 14% | 10µM* | -27% | ? | 103%
COc1cc2ccccc2cc1C(=O)N(CCN(C)C)c1nc2c(C)cccc2s1 | ? | ? | 13µM* | ? | -25% | 11%
COc1cccc(-c2csc(NC(C)=O)n2)c1 | -8% | 5% | 10µM* | -13% | ? | -11%
O=C(COC(=O)c1nn(-c2ccccc2C(F)(F)F)cc1O)c1ccc(OC(F)F)cc1 | -8% | -4% | 12% | . | -4% | 13%
COc1cc(NC(=O)CSc2nc(-c3ccco3)cc(C(F)(F)F)n2)cc(OC)c1OC | 5% | 2% | 2%[59 µM] | . | . | 44%

Screening results deposited in PubChem BioAssay by National Center for Advancing Translational Sciences (NCATS).
